Source: the supplement of paper PMC12494721
Structures can show the parent of a compound that is named as a salt. A number with no mark means an inactive call.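 The calls were made as follows: for the amine columns active = adjusted P below 0.05 in both replicates with a change the same way and a mean fold change under 0.8 or over 1.25; inactive = the rest.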

system: Klebsiella aerogenes DSM 30053; experiment: fold change of Cadaverine concentration vs plate DMSO controls (fold change (ratio)); higher = more amine produced, active = hit call of the paper (significant change in both replicates, either direction); details: 20 µM; incubation time: 27 h, anaerobic, 37 °C
In short: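 Extracts of whole anaerobic mGAM cultures were analysed for amines by LC–triple-quadrupole MS with dynamic MRM and external calibration curves, with drift corrected within batch. Four gut strains were grown at 37 °C for 27 h in 80 µL wells with compounds at 20 µM final, sweeteners at 50 µM final. Each value expresses fold change over plate DMSO controls. The average of 2 biological replicates is shown.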

Compared with `C[C@@H]1C[C@@H]([C@H](O)CC2CC(=O)NC(=O)C2)C(=O)[C@@H](C)C1` [Cycloheximide], `CC(=O)O[C@H]1CC[C@@]2(C)C(=CC[C@@H]3[C@@H]2CC[C@]2(C)C(=O)CC[C@@H]32)C1` [Dehydroisoandosterone 3-acetate] is higher in “fold change of Cadaverine concentration” value: 0.998 for the first, 1.01 for the second.

Compared with `CCNC1(c2cccs2)CCCCC1=O` (stereo unspecified) [Tiletamine hydrochloride], `C[C@]12C=CC(=O)C=C1CC[C@@H]1[C@@H]2CC[C@@]2(C)[C@H]1CC[C@]2(C)O` [Methandrostenolone] is lower in “fold change of Cadaverine concentration” value: 1.01 for the first, 0.991 for the second.

First: CCCC1COC(Cn2cncn2)(c2ccc(Cl)cc2Cl)O1 (stereo unspecified)
Second: CC(C)(C)C(O)(CCc1ccc(Cl)cc1)Cn1cncn1 (stereo unspecified)
The “fold change of Cadaverine concentration” value of the first is lower: 0.993 for the first, 1.03 for the second.

Compared with `ClC1C(Cl)C(Cl)C(Cl)C(Cl)C1Cl` (stereo unspecified), `O=[N+]([O-])O[C@@H]1CO[C@H]2[C@@H]1OC[C@@H]2O` [Isosorbide mononitrate] is higher in “fold change of Cadaverine concentration” value: 0.994 for the first, 1.04 for the second.

`CN1C[C@H](CNC(=O)OCc2ccccc2)C[C@@H]2c3cccc4c3c(cn4C)C[C@H]21` [Metergoline] and `O=C(O[C@H]1C[N+]2(CCCOc3ccccc3)CCC1CC2)C(O)(c1cccs1)c1cccs1` [Aclidinium bromide] are the same in “fold change of Cadaverine concentration” value: 1 for the first, 1 for the second.

Compared with `C[N+]1(C)CCCCC1`, `O=P1(N(CCCl)CCCl)NCCCO1` (stereo unspecified) [Cyclophosphamide] is lower in “fold change of Cadaverine concentration” value: 1.02 for the first, 0.999 for the second.

First: N#Cc1nn(-c2c(Cl)cc(C(F)(F)F)cc2Cl)c(N)c1[S+]([O-])C(F)(F)F (stereo unspecified)
Second: Cc1cc(C(F)(C(F)(F)F)C(F)(F)F)ccc1NC(=O)c1cccc(I)c1C(=O)NC(C)(C)CS(C)(=O)=O
The “fold change of Cadaverine concentration” value of the first is higher: 1.08 for the first, 0.987 for the second.

Compared with `COCC(=O)N(c1c(C)cccc1C)[C@H](C)C(=O)OC`, `CCOC(=O)CC(SP(=S)(OC)OC)C(=O)OCC` (stereo unspecified) is lower in “fold change of Cadaverine concentration” value: 1.01 for the first, 0.993 for the second.

Compared with `CC1C=CC=CCCC=CC=CC=CC=CC(OC2OC(C)C(O)C(N)C2O)CC2OC(O)(CC(O)C(O)CCC(O)CC(O)CC(O)CC(=O)OC(C)C(C)C1O)CC(O)C2C(=O)O` (stereo unspecified) [Nystatine], `CC(=O)OCC(=O)[C@H]1CC[C@H]2[C@@H]3CC[C@H]4C[C@H](O)CC[C@]4(C)[C@H]3C(=O)C[C@]12C` [Alfadolone acetate] is lower in “fold change of Cadaverine concentration” value: 1.01 for the first, 0.977 for the second.

First: Fc1ccc([C@]2(Cn3cncn3)O[C@H]2c2ccccc2Cl)cc1 (racemic)
Second: C[C@@H]1CN([C@H]2CC[C@](C#N)(c3ccc(F)cc3)CC2)CC[C@]1(C(=O)O)c1ccccc1 [Levocabastine hydrochloride]
The “fold change of Cadaverine concentration” value of the first is lower: 0.982 for the first, 0.999 for the second.

Going from `O=C(Nc1ccccc1-c1ccc(Cl)cc1)c1cccnc1Cl` to `Cc1cc(C(C#N)c2ccc(Cl)cc2)c(Cl)cc1NC(=O)c1cc(I)cc(I)c1O` (stereo unspecified) [Closantel], the “fold change of Cadaverine concentration” value rises from 0.999 to 1.05.

Compared with `CCN(CC)c1nc(C)cc(OP(=S)(OC)OC)n1`, `COP(=S)(OC)Oc1nc(Cl)c(Cl)cc1Cl` is lower in “fold change of Cadaverine concentration” value: 1 for the first, 0.991 for the second.

Going from `CCC(C)(c1ccc(O)cc1)c1ccc(O)cc1` [Bisphenol B] to `C#CCOc1ccc(CCNC(=O)C(OCC#C)c2ccc(Cl)cc2)cc1OC` (stereo unspecified), the “fold change of Cadaverine concentration” value rises from 0.98 to 1.01.

Going from `CNC(=O)/C=C(\C)OP(=O)(OC)OC` to `COP(=S)(OC)SCN1C(=O)c2ccccc2C1=O`, the “fold change of Cadaverine concentration” value rises from 0.998 to 1.01.

Going from `CO/C=C(/C(=O)OC)c1ccccc1Oc1cc(Oc2ccccc2C#N)ncn1` to `CC(C)N(C(=O)COc1nnc(C(F)(F)F)s1)c1ccc(F)cc1`, the “fold change of Cadaverine concentration” value falls from 0.992 to 0.989.

Compared with `O=C(O)c1nc(Cl)ccc1Cl`, `CCC(=O)Nc1ccc(Cl)c(Cl)c1` is higher in “fold change of Cadaverine concentration” value: 0.983 for the first, 1.16 for the second.

Compared with `CCn1cc(C(=O)O)c(=O)c2cc3c(cc21)OCO3` [Oxolinic acid], `C[C@]12CC[C@@H]3c4ccc(OC(=O)N(CCCl)CCCl)cc4CC[C@H]3[C@@H]1CC[C@@H]2O` [Estramustine] is higher in “fold change of Cadaverine concentration” value: 0.976 for the first, 1.04 for the second.

`O=C(O)C(F)(F)C(F)(F)C(F)(F)C(F)(F)C(F)(F)C(F)(F)F` [PFHpA (Perfluoroheptanoic acid)] and `OCC(O)CCl` (racemic) are the same in “fold change of Cadaverine concentration” value: 1 for the first, 1 for the second.
